TDP1 block – TDP1 (human) enzyme inhibition. Potency, µM (titrated, usually from 130 µM), actives largely listed as inhibitors. 350,000 tested, 0.28% active. recombinant TDP1, AlphaScreen DNA substrate cleavage. AID 485290; also: nearly all actives have a fitted effect of over 40% in size
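Here, a 5' biotin and 3' phosphotyrosine-FITC DNA oligonucleotide reports Tdp1 activity: intact substrate bridges AlphaScreen beads, while cleavage leaves a 3' phosphate and drops signal. All incubations at room temperature.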
TDP1 cell noCPT – qHTS for Inhibitors of human tyrosyl-DNA phosphodiesterase 1 (TDP1): qHTS in cells in absence of CPT. DT40 Tdp1-/- hTDP1 cells, no CPT, ATP luminescence, 48 h. Potency, µM (highest dose often 46.2 µM), most hits filed as inhibitors. 420,000 tested, 15% active. AID 686978, 2013; also: nearly all actives have a fitted effect of over 55% in size
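Growth kinetics read by CellTiter-Glo luminescence after ≥48 hr at 37 °C. Cells: DT40 Tdp1-/- stably carrying human TDP1, 400 per well, compound exposure in the absence of CPT (DMSO vehicle).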
ClpP mod – qHTS Assay for Activators of ClpP; Potency, µM (highest dose often 57.5 µM); 340,000 tested, 1.9% active; purified B. subtilis ClpP, FRET peptide cleavage, 20 min; active = well fitted falling curve with a large enough effect; inconclusive = small, poorly fitted or top-dose-only effect; inactive = no such curve, though single readings can be large or run the other way; also: the source files actives as falling curves though it sought activators and does not explain the sign; nearly all actives have a fitted effect of over 65% in size
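Purified B. subtilis ClpP, 10 microg/mL final in Tris/HCl pH8 with KCl, BSA, glycerol and Tween-20, cleaved an Abz/nitrotyrosine-quenched decapeptide. Fluorescence (ex 320, em 430) was read at 0 and 20 min at room temperature. Delta was normalized to 5.8 microM ADEP and DMSO/no-enzyme controls.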
DT40 TDP1 CPT – DT40-hTDP1 cell growth loss with CPT. chicken DT40 Tdp1-/-;hTDP1 cells + 20 nM CPT, ATP luminescence, 48 h. Potency, µM (top dose mostly 46.2 µM), actives largely listed as inhibitors. 420,000 tested, 12% active. AID 686979; also: nearly all actives have a fitted effect of over 55% in size
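Chicken DT40 Tdp1-/- cells complemented with human TDP1, 400 cells/well, exposed to compounds plus 20 nM camptothecin for at least 48 h at 37 C; viability read as ATP content by CellTiter-Glo luminescence.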
Hits are given with their value; - = inactive; ? = inconclusive; . = no result given; ! = a repeat was not active; [ ] = remark or other dose. In the library only some 17% were active in any assay of this set; here they are far more common. Unless noted, calls follow the shape of the dose curve; as a rule, active = well fitted curve in the direction sought with a large enough effect; inconclusive = small, poorly fitted or top-dose-only effect, or another doubt; inactive = no such curve, though single readings can be large; an effect the other way counts as inactive or inconclusive.

SMILES | TDP1 block | TDP1 cell noCPT | ClpP mod | DT40 TDP1 CPT
COC(=O)c1ccc(CSc2nnc(NC(=O)C3CC(=O)N(c4ccc5c(c4)OCCO5)C3)s2)cc1 (stereo not given) | - | 21µM | - | 23µM
Cc1ccc(C)c(N2CCN(C(=O)C3CCC3)CC2)c1 | . | - | - | -
Cc1ccc(F)cc1NC(=O)CSc1nc(-c2cccs2)cc(C(F)(F)F)n1 | - | ? | - | ?
CCCN1CCN(CCCNC(=O)c2ccc3c(c2)sc2nc(-c4ccc(OC)cc4)cn23)CC1 | - | 1µM | - | 1.5µM
CCOc1ccccc1CN(CCc1ccc2c(c1)OCO2)Cc1cccc(OC)c1OC | . | 16µM | - | 18µM
Cc1c(C(=O)NCc2cccc([N+](=O)[O-])c2)sc(=O)n1Cc1ccccc1F | . | ? | - | ?
O=C(c1cccc(Cl)c1)N1CCN(Cc2ccc3c(c2)OCO3)CC1 | . | - | - | -
CCCNC(=O)C1(C)CCN(Cc2ccc(Oc3ccccc3)cc2)C1 (stereo not given) | . | ? | - | ?
CN(Cc1ccc(Cl)c(Cl)c1)C(=O)C1CSC2(C)CCC(=O)N12 (stereo not given) | - | 15µM | - | 15µM
C=CCn1c(SCc2csc(-c3ccc(C)cc3)n2)nnc1-c1ccccc1OC | - | 18µM | - | 12µM
COc1ccc(/C=N/NC(=O)CCc2n[nH]c(=O)[nH]c2=O)cc1OC | - | - | - | -
COC(=O)c1ccc(OCC2c3cc(OC)c(OC)cc3CCN2C(=O)Cc2ccc(OC)c(OC)c2)cc1 (stereo not given) | - | ? | - | 23µM
COc1ccc2oc(-c3ccccc3)c(C(N)=O)c2c1 | - | - | 31.6µM | -
CCOC(=O)c1cc2c(C)n(-c3ccc(C)cc3)c(C)c2ccc1=O | - | 8.2µM | - | 14.6µM
Cn1ccc2cc(S(=O)(=O)N3CCCC(C(=O)NCc4ccccc4)C3)ccc21 (stereo not given) | - | - | - | -
CC[C@@H](C)[C@@H]1CN([C@@H](CN2CCC[C@H]2CN2C(N)=NC[C@H]2C(C)C)C(C)C)C(=N)N1CCc1ccc(Cl)c(Cl)c1 | - | 16µM | - | ?
Cc1cc(C(=O)Nc2ccc(Br)cn2)sc1C | - | - | - | -
Cc1ccc(S(=O)(=O)N2C[C@H]3C(=O)C[C@@H](c4ccccc4F)N(S(=O)(=O)c4ccc(C)cc4)[C@H]3C[C@H]2c2ccccc2)cc1 | . | ? | - | ?
Nc1ccc(C(=O)OCCc2ccccc2)cc1 | - | ? | - | ?
CC(/C=N/NC(=O)CSc1ccccn1)=C\c1ccc(C(C)C)cc1 | - | 10µM | - | ?
Cc1ccccc1Nc1c(-c2ccc(Br)o2)nc2ccc(Cl)cn12 | - | ? | 28µM | ?
COc1cccc(/C=C/C(=O)OCC(=O)NCCc2ccccc2)c1 | - | - | - | -
COc1ccc(CC(=O)Nc2cc(S(=O)(=O)Nc3ccc(OC)cc3)ccc2OC)cc1 | - | 21µM | - | 21µM
CC(C)(C)[C@H]1COC(=O)[C@@H](Cc2ccc(F)cc2)CC/C=C/C[C@@H](CC(=O)N[C@H](CO)Cc2ccccc2)C(=O)N1 | - | 18.4µM | - | 8.2µM
Cn1c(=O)c2c(ncn2CC(O)CNc2ccc(F)cc2)n(C)c1=O (stereo not given) | - | - | - | -
SMILES | TDP1 block | TDP1 cell noCPT | ClpP mod | DT40 TDP1 CPT
C=CCN(c1ccccc1)S(=O)(=O)c1cccc(C(=O)Nc2ncccc2C)c1 | - | - | - | -
CCOC(=O)c1c(-n2cccc2)sc2c1CCCC2=O | - | - | - | -
Cc1ncc(COP(=O)(O)O)c(CN)c1O | . | - | . | -
COc1cccc(C(C)(O)c2nc(/C=C/c3ccccc3)cs2)c1 (stereo not given) | . | 18µM | - | ?
COc1cccc(Nc2ncc3nc(-c4cccs4)c(=O)n(C[C@H]4CCCO4)c3n2)c1 | . | - | . | ?
COc1cc(C(=O)Nc2cccc(OCc3cc(=O)n4c(C)csc4n3)c2)cc(OC)c1OC | - | 15µM | - | 21µM
Clc1ccc(C2=NNC(=NCC3CCCO3)SC2)cc1 (stereo not given) | - | - | . | -
CC(OC(=O)c1cc2c(ccc3ccccc32)oc1=O)c1nc2ccccc2s1 (stereo not given) | - | ? | 2.8µM | -
O=C(NC1CCCC1)c1cccc2c1C(=O)c1ccc(N3CCCCC3)cc1S2(=O)=O | - | ? | - | ?
S=C(NN=Cc1ccccn1)N(Cc1ccccn1)Cc1ccccn1 | . | 0.92µM | 22.4µM | 0.651µM
CC(NC(=O)CN(C)CC(=O)Nc1ccc(Cl)c(C(F)(F)F)c1)c1ccccc1 (stereo not given) | . | 23.1µM | - | 20.6µM
N#CCCn1c(=O)c(-c2ccc(Cl)cc2)nc2cnc(Nc3ccccc3)nc21 | . | - | . | ?
O=C(Nc1ccc2nc(-c3ccco3)c(-c3ccco3)nc2c1)N1CCN(c2ccccn2)CC1 | - | 11.6µM | - | 13µM
CC(C)c1nc(N2CCOCC2)c(C#N)c2c1CCC2 | - | ? | 25µM | -
OC(CN1C2=NCCN2c2ccccc21)c1ccc2c(c1)OCO2 (stereo not given) | - | 23.1µM | - | ?
COc1ccc2[nH]c(C(=O)N(C)c3ccc(F)cc3F)cc2c1 | - | - | - | -
COc1ccc(Cn2nnc3c(=O)[nH]c(C4CCCN(C(=O)c5ccccc5)C4)nc32)cc1 (stereo not given) | - | - | - | -
CCCCN(C)C(=S)Nc1ccsc1C(=O)OC | . | - | - | ?
O=C(CSc1nnc(SCc2ccc(Cl)cc2)s1)N/N=C/c1c(Cl)cccc1Cl | - | 26µM | - | ?
COc1cc(C2C(=O)N(C3CCCCCC3)CC(=O)N2CCC2=CCCCC2)ccc1OC(C)C (stereo not given) | - | 21µM | - | 18µM
CC1(C)SC2C(NC(=O)C(N)c3ccccc3)C(=O)N2C1C(=O)O (stereo not given) | - | - | . | -
CCOCC(=O)Nc1c(C(=O)N2CCN(c3ncccn3)CC2)oc2ccccc12 | - | 12µM | - | ?
CCCCCC(=O)N1C[C@H](n2cc(COC(=O)c3ccccc3)nn2)[C@@H](O)C[C@@H]1c1ccc(OC)cc1 | . | ? | - | 20.6µM
CCN(Cc1nc2ccccc2c(=O)[nH]1)C(=O)c1cccc(S(=O)(=O)N2CCc3ccccc32)c1 | - | 16µM | - | ?
CC(C)C[C@H]1CNC(=S)N1CC1CCCN1C[C@H](Cc1ccccc1)N1C[C@H](Cc2ccccc2)N(CC2CCCCC2)C1=S (stereo not given in full) | . | ? | - | ?
SMILES | TDP1 block | TDP1 cell noCPT | ClpP mod | DT40 TDP1 CPT
CCOc1ccc2c(c1)c(=O)c(C(=O)c1ccc(CC)cc1)cn2CC(=O)Nc1ccc2c(c1)OCCO2 | - | ? | - | ?
O=C(NCC(=O)N1CCN(c2ccccc2)CC1)c1ccc(Cl)cc1 | . | - | - | -
Cc1ccc(NC(=O)CSc2nccn(-c3ccc4c(c3)OCCO4)c2=O)cc1 | - | 18.4µM | - | 23.1µM
Cc1ccc(C2c3c(oc4ccccc4c3=O)C(=O)N2CCCN2CCOCC2)o1 (stereo not given) | - | - | - | -
Cc1cc2ncn(S(=O)(=O)c3ccc(S(=O)(=O)N4CCCCCC4)cc3)c2cc1C | . | 21µM | - | 16µM
O=C(CN1CCOCC1)Nc1ccccc1Sc1ccccc1 | - | - | . | -
